ssDAF-12 act – activators of S. stercoralis DAF-12 nuclear receptor. HEK293 ssDAF-12/GRIP1 lit1-tk-luc reporter, luminescence; % of 3 µM dafachronic acid response. activation, % at 6.8 µM. 1% of 370,000 active. AID 652126;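 active means activation above the mean over all tested compounds plus 3 SD, cut at about 0.9% in these data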
DAX1 inh-1 – DAX1 (NR0B1) inhibition, primary screen; HEK293T StAR-luciferase reporter, SF-1/DAX-1 repression relief; inhibition, % at 6.8 µM; 1.1% of 370,000 active;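 active means inhibition above the mean over all tested compounds plus 3 SD, cut at about 3.6% in these data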;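 further: higher inhibition means more luminescence from relief of DAX-1 repression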
DAX1 inh-2 – NR0B1 (DAX1) inhibition; P51843; inhibition, % at 6.75 µM; 0.99% of 340,000 active; HEK293 Gal4-DAX1 luciferase reporter, luminescence;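 active means inhibition above the mean over all tested compounds plus 3 SD, cut at about 4.2% in these data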;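 further: inhibition shows as a rise in luminescence from relieved DAX1 repression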
Target sequence (P51843 207-470 limits assumed): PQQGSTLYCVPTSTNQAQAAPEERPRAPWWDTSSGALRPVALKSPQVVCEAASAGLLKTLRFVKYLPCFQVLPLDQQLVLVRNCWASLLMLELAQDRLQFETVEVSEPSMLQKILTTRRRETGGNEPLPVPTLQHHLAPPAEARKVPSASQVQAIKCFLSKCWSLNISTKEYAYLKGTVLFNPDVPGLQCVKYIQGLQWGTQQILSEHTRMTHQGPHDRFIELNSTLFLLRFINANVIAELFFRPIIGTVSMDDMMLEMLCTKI
hgDAF-12 ag – activates the H. glycines DAF-12 receptor ligand-binding domain; HEK293 GAL4-hgDAF12 UAS-luciferase reporter, agonist luminescence; normalized to butyrate control; activation, % at 6.8 µM; 1.8% of 370,000 active; AID 687014;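 active means activation above a cutoff set at the mean of all screened compounds plus 3 SD, cut at about 10% in these data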
hcDAF12 agonist – activates DAF-12 receptor from parasite H. contortus; HEK293 hcDAF-12 lit1-tk-luc reporter, luminescence; 0% DMSO, 100% Δ7-dafachronic acid; activation, % at 6.8 µM; 1.4% of 370,000 active; AID 652067;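 active means activation above the mean of all tested compounds plus 3 SD, cut at about 5.5% in these data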
DAX1 inh confirm – confirmation of human DAX1 (NR0B1) inhibitors; shares compounds with DAX1 inh-1; HEK293T StAR-promoter luciferase reporter, SF-1/DAX-1 repression; inhibition, % at 6.8 µM; 87% of 2,400 active; AID 652134;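 active means inhibition above the average of every tested compound plus 3 SD, cut at about 3.8% in these data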;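 further: active compounds raise luminescence by relieving repression of the StAR reporter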
SF1 mutant ctr – counter-screen for DAX1 inhibitors: nonselective inhibitors with SF-1 AF2 mutant. shares compounds with DAX1 inh-1. HEK293 StAR-luciferase, luminescence. inhibition, % at 6.8 µM. 78% of 2,400 active. AID 652136;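 active means inhibition above the mean of all tested compounds plus 3 SD, cut at about 3% in these data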
LXR ag – activates human LXR-beta, counter-screen for hcDAF-12 agonists; HEK293 Gal4-LXR tk-luc reporter, luminescence, 24 h; normalized: DMSO 0%, positive control 100%; shares compounds with hcDAF12 agonist; activation, % at 6.8 µM; 3,400 tested, under 10 active; AID 743027;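 active means mean percent activation of the reporter above a cutoff set as the average over tested compounds plus their standard deviation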
Target sequence (P55055 whole entry, looked up, the tested form may be a part): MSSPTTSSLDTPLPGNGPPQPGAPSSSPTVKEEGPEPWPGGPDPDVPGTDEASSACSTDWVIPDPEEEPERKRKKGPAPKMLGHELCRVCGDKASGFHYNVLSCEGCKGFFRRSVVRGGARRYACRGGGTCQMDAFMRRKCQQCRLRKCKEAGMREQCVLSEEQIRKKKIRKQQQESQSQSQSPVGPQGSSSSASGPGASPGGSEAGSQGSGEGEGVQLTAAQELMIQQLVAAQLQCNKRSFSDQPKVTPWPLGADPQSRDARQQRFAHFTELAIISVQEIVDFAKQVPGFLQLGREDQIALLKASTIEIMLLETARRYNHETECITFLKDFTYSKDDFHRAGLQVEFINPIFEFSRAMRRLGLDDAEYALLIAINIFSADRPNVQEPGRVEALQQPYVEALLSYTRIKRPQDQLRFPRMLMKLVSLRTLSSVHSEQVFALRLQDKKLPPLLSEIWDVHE
hcDAF12 conf – confirmation of H. contortus DAF-12 agonists. shares compounds with hcDAF12 agonist. activation, % at 6.8 µM. HEK293 hcDAF-12 lit1-tk-luc reporter, luminescence; % of Δ7-dafachronic acid response. 61% of 3,400 active. AID 743032;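 active means mean activation across triplicate tests above the threshold derived from the earlier primary screen, cut at about 5.5% in these data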
Of the large screens only hits and unclear results are named; the others gave an inactive call (follow-up assays come after a bar, where shown). Sampled rows, rich in hits. Any-hit rate of the full collection: about 4.1%.

Oc1c(N=Nc2ccccc2)sc2ccccc12	ssDAF-12 act 3.5, DAX1 inh-1 5.5, hgDAF-12 ag 13, hcDAF12 agonist 18 | DAX1 inh confirm 19 | SF1 mutant ctr 7.4 | LXR ag inactive | hcDAF12 conf 18
COc1cccc(-c2nc(-c3cccs3)no2)c1	ssDAF-12 act 4.0, DAX1 inh-1 5.3, hgDAF-12 ag 25.8, hcDAF12 agonist 14.6 | DAX1 inh confirm 16.7 | SF1 mutant ctr 10.7 | LXR ag inactive | hcDAF12 conf 16.2
NC(=O)C1CC(=O)N(c2ccc(OCc3ccccc3Cl)cc2)C1 (configuration not stated)	hcDAF12 agonist 7.3 | LXR ag inactive | hcDAF12 conf inactive
COc1ccccc1-c1nc(SCc2ccccn2)n[nH]1	DAX1 inh-2 4.9, hcDAF12 agonist 6.9 | LXR ag inactive | hcDAF12 conf 9.0
Cc1ccc(N=Nc2c(N)nn3c(N)c(C#N)c(C)nc23)cc1	none
O=C(COc1ccccc1)Nc1cc(S(=O)(=O)N2CCOCC2)ccc1N1CCCC1	none
O=C1NC[C@H](CCCCN2C[C@H](Cc3ccccc3)N(CCC3CCCCC3)C(=O)C2=O)N(CC2CCCCC2)C1=O	none (no result: DAX1 inh-2)
Cc1ccc(/C=C/C(=O)N2CCc3ccccc32)o1	ssDAF-12 act 1.3, DAX1 inh-1 5.2, hgDAF-12 ag 12.5, hcDAF12 agonist 12.6 | DAX1 inh confirm 15.6 | SF1 mutant ctr 7.3 | LXR ag inactive | hcDAF12 conf 9.9
S=C(NNc1ccnc2cc(Cl)ccc12)Nc1ccc(Cl)cc1Cl	none
COc1ccc(Cn2cc(CN3CC(N4CCN(CCO)CC4)CS3(=O)=O)nn2)cc1 (configuration not stated)	none (no result: DAX1 inh-2)
CCc1nnc(NC(=O)CSc2nc(C)cc(C)c2C#N)s1	DAX1 inh-1 6.7, hgDAF-12 ag 10.9, hcDAF12 agonist 7.7 | DAX1 inh confirm 14.6 | SF1 mutant ctr 8.4 | LXR ag inactive | hcDAF12 conf 9.5
N#Cc1ccsc1NC(=O)CSc1nnnn1-c1ccc(O)cc1	hcDAF12 agonist 7.4 | LXR ag inactive | hcDAF12 conf inactive
Cn1c(=O)c2cc(S(=O)(=O)N3CCN(c4ccccc4Cl)CC3)ccc2n(C)c1=O	none (no result: DAX1 inh-2)
Cc1ccc(NC(=O)c2ccc(NCc3ccc(F)cc3)nc2)cc1	none
COc1ccccc1N1CC(C(=O)Nc2nc(C)cs2)CC1=O (configuration not stated)	none
CCOC(=O)c1c(SCC(=O)Nc2nccs2)nc(C)c(C)c1C	DAX1 inh-1 6.6, hcDAF12 agonist 11.2 | DAX1 inh confirm 4.1 | SF1 mutant ctr inactive | LXR ag inactive | hcDAF12 conf inactive
Cc1cccc(NC(=O)c2cnc3sccn3c2=O)c1	ssDAF-12 act 0.9, DAX1 inh-1 6.5, hgDAF-12 ag 12.8, hcDAF12 agonist 6.9 | DAX1 inh confirm 11.6 | SF1 mutant ctr 4.4 | LXR ag inactive | hcDAF12 conf 13.0
Cc1sc2c(c1C)CN(C(C)(C)C)CN2C(=O)c1ccccc1	hcDAF12 agonist 6.8 | LXR ag inactive | hcDAF12 conf 6.4
Cc1ccccc1Nc1nnc(SCC(=O)Nc2ccccc2[N+](=O)[O-])s1	none
CN(C)c1ccc(NC(=O)c2ccc3c(c2)nnn3C)cc1	none
COc1ccc(CSc2nnc(SCc3ccccc3)s2)cc1	none (no result: DAX1 inh-2)
COc1cc(C(=O)Nc2ccc3c(c2)nc(C)n3C)cc(OC)c1OC	none
Cc1ccc(NC(=O)c2sc3ccccc3c2Cl)nc1	DAX1 inh-1 5.1, hgDAF-12 ag 20, hcDAF12 agonist 10 | DAX1 inh confirm 11 | SF1 mutant ctr 3.1 | LXR ag inactive | hcDAF12 conf 18
O=C(CCc1ccccc1)NNC(=O)c1ccccc1C(=O)O	none
C#CCCN([C@H](C(=O)OC)C(C)CC)S(=O)(=O)c1ccccc1Br (some centres not stated)	none (no result: DAX1 inh-2)
CCOc1cc(/C=C2\N=C(C)OC2=O)cc(Br)c1OCC(=O)OC	hcDAF12 agonist 6.7 | LXR ag inactive | hcDAF12 conf inactive
CCCCNS(=O)(=O)/C=C/c1ccccc1CNC(=O)OC(C)(C)C	none (no result: DAX1 inh-2)
CC(C)C[C@H]1COc2cc(N3CCCC3)ccc2S(=O)(=O)N1C	none (no result: DAX1 inh-2)
Cc1ccn2c(CC(C)(C)C)c(-c3ccc(F)cc3)nc2c1	DAX1 inh-1 5.6, hcDAF12 agonist 6.7 | DAX1 inh confirm 8.8 | SF1 mutant ctr 6.6 | LXR ag inactive | hcDAF12 conf inactive
O=C(CN1C(=O)c2ccccc2S1(=O)=O)NCc1ccc(F)cc1	none
CC(=O)c1cccc(NC(=O)c2cc(-c3ccncc3)nc3ccccc23)c1	none
Nc1ccc(NC(=O)c2cccs2)cc1	none
CCOc1cccc(C(=O)NC(=S)Nc2ccc3c(c2)OCCO3)c1	none
O=S(=O)(/N=C(/Nc1nc2ccccc2s1)c1ccccc1)c1ccccc1	ssDAF-12 act 1.5, DAX1 inh-1 14.0, hgDAF-12 ag 11.6, hcDAF12 agonist 8.9 | DAX1 inh confirm 5.0 | SF1 mutant ctr 4.2 | LXR ag inactive | hcDAF12 conf inactive
Cc1ccnc(NC(=O)Cc2ccc(-c3ccccc3)cc2)c1	ssDAF-12 act 1.3, DAX1 inh-1 15, hgDAF-12 ag 34, hcDAF12 agonist 9.9 | DAX1 inh confirm 21 | SF1 mutant ctr inactive | LXR ag inactive | hcDAF12 conf 9.6
O=C(NC1CCCCC1)N1CCC(n2c(=O)[nH]c3ccccc32)CC1	none
O=C1CC(Sc2nnc(-c3ccccc3O)o2)C(=O)N1c1ccccc1 (configuration not stated)	none
Cc1ccc(C#N)c(SCC(=O)Nc2nccs2)n1	ssDAF-12 act 3.0, DAX1 inh-1 6.3, hgDAF-12 ag 20.2, hcDAF12 agonist 17.6 | DAX1 inh confirm 12.0 | SF1 mutant ctr 6.6 | LXR ag inactive | hcDAF12 conf 22.3
O=C(NCc1ccco1)c1ccc(-c2ccc(F)c(F)c2)c2ccoc12	none (no result: DAX1 inh-2)
Cn1c(=O)c2cc(S(=O)(=O)N3CCN(Cc4ccccc4)CC3)ccc2n(C)c1=O	none (no result: DAX1 inh-2)
